# Glioma ERSR ind = qHTS for Inducers of the Endoplasmic Reticulum Stress Response (ERSR) in Human Glioma: qHTS. U87-MG GRP78 promoter luciferase reporter, 16 h. Potency, µM, for the others: top-dose activation, most hits filed as activators. hit rate 0.02% among 420,000. AID 602332, 2012; also: potency is read from the fitted curve at half-maximal effect; series mostly up to about 76 µM; % of control where 0% means no effect; nearly all actives have a fitted effect of over 35% in size
#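 ERSR induction read as luciferase luminescence (Bright-Glo, 10 min at room temperature) in stably transfected human U87-MG glioma cells exposed to compounds for 16 h, using GRP78 as sensor.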
# ClpP mod = qHTS Assay for Activators of ClpP; Potency, µM (top dose mostly 57.5 µM), for the others: at the highest dose activity change, negative = active; purified B. subtilis ClpP, FRET peptide cleavage, 20 min; AID 651965, 2013; hit rate 1.9% among 340,000; ATP-dependent Clp protease proteolytic subunit (Bacillus subtilis (strain 168)), P80244; active = well fitted falling curve with a large enough effect; inconclusive = small, poorly fitted or top-dose-only effect; inactive = no such curve, though single readings can be large or run the other way; also: potency is read from the fitted curve at half-maximal effect; the source files actives as falling curves though it sought activators and does not explain the sign; nearly all actives have a fitted effect of over 65% in size
#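 Buffer: 100 mM Tris/HCl pH8, 100 mM KCl, 0.05% low protease BSA, 2.5% glycerol, 0.01% Tween-20. ClpP 10 microg/mL final; 20 min RT; delta FRET normalized to ADEP and DMSO controls.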
# N370S GC mod = qHTS Assay for Inhibitors and Activators of N370S glucocerebrosidase as a Potential Chaperone Treatment of Gaucher Disease | hit rate 0.092% among 330,000 | AID 2101, 2009 | Potency, µM (highest dose often 59.4 µM), for the others: at the highest dose activity change, negative = inhibition, hits mostly inhibitors | N370S GC spleen homogenate, 4MU-glucoside fluorescence;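 also: potency is read from the fitted curve at half-maximal effect; 0% = full enzyme activity and -100% = no enzyme basal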
# Apoferritin bind = qHTS Assay for Identification of Novel General Anesthetics | Ferritin light chain (Equus caballus), P02791 | apoferritin/1-aminoanthracene competitive binding, fluorescence | Potency, µM (series often up to 77.5 µM), without a hit: at the top dose activity change, negative = displacement, most hits filed as inhibitors | hit rate 0.074% among 350,000; also: potency is read from the fitted curve at half-maximal effect; % is scaled to controls: 0 for no effect and ±100 for the full control effect; nearly all actives have a fitted effect of over 20% in size
#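 Concentration-response curves derived by four-parameter Hill fitting of normalized fluorescence, where compounds displaced 1-AMA from 10 uM horse apoferritin following a brief 10 min room-temperature incubation; propofol titration acted as positive control.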
# a7 integrin act = qHTS for Activators of Integrin-Mediated Alleviation for Muscular Dystrophy; alpha7betagal myoblasts, beta-gal FDG fluorescence, 48 h; Potency, µM (top dose mostly 38.3 µM), without a hit: top-dose activation, actives largely listed as activators; hit rate 0.064% among 350,000;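 also: potency is read from the fitted curve at half-maximal effect; 100% = response of the positive control SU9516; nearly all actives have a fitted effect of over 60% in size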
#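 Alpha7betagal+/- myoblasts (passage 13) were plated 16-24 hr, then exposed to compounds (1:260 dilution of DMSO stock) for 48 hours at 37C. After MPER lysis, β-galactosidase reporter activity was read as FDG fluorescence (ex 480/em 540) after 30 minutes.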
# CBFb-RUNX1 inh = qHTS Assay for Compounds Blocking the Interaction Between CBF-beta and RUNX1 for the Treatment of Acute Myeloid Leukemia; Runt-related transcription factor 1 (Homo sapiens) + Core-binding factor subunit beta …; AlphaScreen CBFb-His/RUNX1-biotin binding, biochemical; Potency, µM (series often up to 59.8 µM), for the others: top-dose activity, negative = inhibition, most hits filed as inhibitors; 230,000 tested, under 10 active; AID 1477, 2009; also: % of control where 0% means no effect
# Target sequence (Q01196 whole entry, looked up): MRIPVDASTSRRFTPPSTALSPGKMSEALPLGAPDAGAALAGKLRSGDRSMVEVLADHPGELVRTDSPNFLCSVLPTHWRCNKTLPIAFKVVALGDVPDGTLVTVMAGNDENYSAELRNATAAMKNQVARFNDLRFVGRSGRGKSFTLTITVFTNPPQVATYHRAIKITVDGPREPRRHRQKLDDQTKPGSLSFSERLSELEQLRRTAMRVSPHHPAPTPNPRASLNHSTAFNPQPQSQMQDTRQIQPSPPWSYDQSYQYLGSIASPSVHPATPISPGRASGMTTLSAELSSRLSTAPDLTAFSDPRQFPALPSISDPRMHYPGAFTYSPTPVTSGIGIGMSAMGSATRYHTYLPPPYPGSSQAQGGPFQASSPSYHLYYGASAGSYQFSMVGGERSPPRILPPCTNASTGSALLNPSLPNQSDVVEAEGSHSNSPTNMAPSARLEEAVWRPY
# Target sequence (Q13951 whole entry, looked up): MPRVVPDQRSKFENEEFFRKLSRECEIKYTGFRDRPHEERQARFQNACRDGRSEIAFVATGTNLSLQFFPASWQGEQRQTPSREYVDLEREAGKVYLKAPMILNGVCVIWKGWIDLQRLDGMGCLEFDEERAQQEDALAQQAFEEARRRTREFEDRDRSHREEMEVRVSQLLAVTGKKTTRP
#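 CBF-beta (His) and RUNX1 (biotin), 30 nM each; 20 min preassociation; + compound, 15 min; + beads 50 ng each (Ni, streptavidin), 90 min; RT; AlphaScreen read.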
# Starred values were filed as active, the others as inactive; u = inconclusive; x = not tested or not shown; [ ] = another dose, or the depositor's remark. The full list was thinned out, with hits kept by preference. Unless noted, calls follow the shape of the dose curve; as a rule, active = well fitted curve in the direction sought with a large enough effect; inconclusive = small, poorly fitted or top-dose-only effect, or another doubt; inactive = no such curve, though single readings can be large; an effect the other way counts as inactive or inconclusive.
SMILES,Glioma ERSR ind,ClpP mod,N370S GC mod,Apoferritin bind,a7 integrin act,CBFb-RUNX1 inh
COC(=O)c1c(OCc2ccccn2)cc(=O)n2c1CCN(C(=O)c1cc(C(C)C)nn1C)CC2,-2%,x,x,x,x,x
Cc1ccc(C)c(S(=O)(=O)c2nnn3c2nc(NC2CCCCC2)c2sccc23)c1,-6%,35µM*,x,-18%,x,x
Cc1cc2ccccc2cn1,-3%,-5%,x,x,x,x
CCN(CC)c1ccc(NC(=O)CN2CCN(S(=O)(=O)c3cc(Cl)ccc3OC)CC2)cc1,2%,0%,-5%,2%,-20%,u
CCOc1ccc(CCNC(=O)Cn2c(-c3cccs3)cc3ccccc32)cc1,-1%,u,x,-1%,x,x
COc1ccc(N2C(=O)NC3CC2(C)Oc2ccccc23)cc1 (stereo not drawn),-4%,x,1%,-4%,16%,10%
Cc1ccc(C(=O)C[n+]2ccc(-c3nnc4n3CCC4)cc2)cc1,-3%,11µM*,-4%,-8%,4%,-2%
CCOc1cc2[nH]c(=O)n(CCC(=O)N3CCN(c4ccccc4OC)CC3)c(=O)c2cc1OCC,-2%,u,3%,-13%,-33%,2%
COc1cc(CN2CCC3(CCC(CNC(=O)c4ccco4)O3)CC2)ccc1O (stereo not drawn),-1%,x,x,x,x,x
FC(F)(F)c1cc(-c2ccco2)nc(NCCc2ccccc2)n1,14%,32µM*,8%,-16%,-26%,17%
Cc1c(OCC(=O)OC(C)(C)C)ccc2c3c(c(=O)oc12)CCC3,5%,28µM*,7%,u,-50%,1%
CN(C)S(=O)(=O)c1cccc(C(=O)Nc2ccc3c(c2)CCC3)c1,-7%,0%,4%,1%,2.8µM*,x
O=[N+]([O-])c1cc(S(=O)(=O)N2CCCC2)ccc1N/N=C1/CCCc2ccccc21,3%,16µM*,14%,5%,15%,1%
CCOC(=O)/C(C(N)=NCCCO)=C(/O)c1ccccc1,-3%,-1%,-2%,-8%,-17%,2%
CCOc1ccc2[nH]c(=O)c(CN(CCO)C(=O)c3ccc(F)cc3)cc2c1,-4%,22µM*,6%,1%,-3%,-2%
CC(C)c1nc(N2CCN(C(=O)c3ccccc3)CC2)c(C#N)c2c1COC(C)(C)C2,-5%,28µM*,2%,4%,-14%,4%
O=[N+]([O-])c1ccc(Cl)c(-c2ccc(/C=N/c3c(-c4ccco4)nc4ccccn34)o2)c1,-4%,1%,-12%,1%,-12%,1%
COc1ccccc1-c1ccnc(-n2ncc(C(=O)NC3CCCN(Cc4ccccc4)C3)c2C)n1 (stereo not drawn),-1%,x,x,x,x,x
NS(=O)(=O)c1ccc(Nc2nc(-c3ccc(O)cc3)cs2)cc1,0%,-5%,-21%,28%,-3%,-6%
COCC(=O)Nc1cc(C(=O)N2CCc3sccc3C2)c2c(c1)nc(-c1ccncc1)n2C,-2%,x,x,x,x,x
COC(=O)CC(NC1CCN(c2nc(C)c3cc4c(cc3n2)CCC4)CC1)C(=O)OC (stereo not drawn),-3%,x,x,x,x,x
Cc1c(C(=O)N(C)C2CCOC2)sc2ncnc(NCC3(c4ccccc4)CCOCC3)c12 (stereo not drawn),-4%,x,x,x,x,x
COc1cc(C(=O)Nc2ccc(-c3nc4cc(C)ccc4o3)c(O)c2)cc(OC)c1OC,-3%,28µM*,10%,3%,11%,6%
Cc1ccc(C(=O)NCC(=O)OCC(=O)NC(C)C2CC3CCC2C3)cc1 (stereo not drawn),-2%,32µM*,u,x,-9%,x
COc1cc(C)c(CN2C[C@H](Sc3nc4ccccc4[nH]3)C[C@H]2C(=O)N(C)C)cc1C,-6%,x,x,x,x,x
SMILES,Glioma ERSR ind,ClpP mod,N370S GC mod,Apoferritin bind,a7 integrin act,CBFb-RUNX1 inh
COc1ccc(-c2c3c(=O)n(C)c(=O)n(C)c3cn2-c2ccccc2O)cc1,0%,1%,-8%,9%,-45%,2%
COc1ccc2oc(-c3ccco3)cc(=O)c2c1,-2%,4%,11%,6%,-29%,17%
COc1cc(Cl)c(CN2CCOc3ccc(CN4CCCCC4CO)cc3C2)cc1OC (stereo not drawn),-4%,x,x,x,x,x
CN[C@H](CC(C)C)C(=O)N[C@H]1C(=O)N[C@@H](CC(N)=O)C(=O)N[C@H]2C(=O)N[C@H]3C(=O)N[C@H](C(=O)N[C@H](C(=O)O)c4cc(O)cc(O)c4-c4cc3ccc4O)[C@H](O)c3ccc(c(Cl)c3)Oc3cc2cc(c3O[C@@H]2OC(CO)[C@@H](O)[C@H](O)[C@H]2O[C@H]2C[C@](C)(N)[C@H](O)[C@H](C)O2)Oc2ccc(cc2Cl)[C@H]1O (stereo partly drawn),-3%,x,x,x,x,x
Nc1[nH]c(=O)[nH]c(=O)c1N=Cc1ccccc1,-5%,28µM*,x,x,34%,x
N#Cc1nc(-c2ccco2)oc1N1CCN(c2ccccc2)CC1,-7%,-6%,u,5%,-1%,-24%
Nc1c(C(=O)NCc2ccc(F)cc2)c2nc3ccccc3nc2n1CCCN1CCOCC1,-16%,35µM*,10%,193%,-71%,u
COc1ccc(-c2cc3ccccc3n2CC(O)CN2CCN(CCO)CC2)cc1 (stereo not drawn),-2%,4%,-23%,-6%,-6%,0%
CCN(C(=O)CCS(=O)(=O)c1cc2[nH]c(=O)c(=O)[nH]c2cc1C)c1ccccc1,-3%,32µM*,x,-9%,x,x
COc1ccc2ccccc2c1C1NC(=O)c2ccccc2N1 (stereo not drawn),-5%,14µM*,x,x,-13%,x
CCOC(=O)CSc1nc(-c2ccc(OC)cc2)cc(C(F)(F)F)c1C#N,-1%,4%,x,73%,x,x
Cn1c(SCC(=O)CC(=O)Nc2ccccc2)nnc1-c1ccc(O)cc1,-1%,1%,14µM*,5%,8%,-12%
N=C(N)SCc1ccc(O)c([N+](=O)[O-])c1,-1%,0%,-2%,-20%,9%,0%
Nc1c(S(=O)(=O)c2cccs2)c2nc3ccccc3nc2n1/N=C/c1cccc(O)c1,-13%,2.8µM*,7%,-11%,-46%,8%
Cc1nc2ccc(C(=O)N3CCOc4ccc(CN5CCOCC5)cc4C3)cc2nc1C,-5%,x,x,x,x,x
O=C1C=C(NC2CC2)C2(CCCCC2)O1,-1%,13µM*,-1%,-2%,14%,4%
O=C1/C(=C/N(C(=O)c2ccco2)c2ccc(Cl)cc2)Sc2ccccc21,-6%,10µM*,4%,9%,6%,-5%
Cn1c(C(=O)NCC2CCCO2)cc2c(=O)[nH]c3ccccc3c21 (stereo not drawn),4%,22µM*,8%,-3%,6%,3%
COc1cccc(CN2CCC2(C)C(=O)Nc2cccc3cccnc23)c1F (stereo not drawn),-4%,28µM*,x,x,x,x
